Measured values taken from PubChem BioAssay (NCATS).
Results filed as inconclusive are left out. Calls of active or inactive are those of the source. Calls come from the whole dose curve; as a rule, active = well fitted inhibition curve with a large enough effect; inconclusive = small, poorly fitted or top-dose-only effect; inactive = flat fitted curve, though single readings scatter. Where a SMILES comes first, the peptide text is derived from it. The star is where a group is joined. AFC = O=c1cc(C(F)(F)F)c2ccc(N*)cc2o1

What was measured:
CRL-7250 = normal cell line; test: Cytotoxic Profiling of Annotated Libraries Using Quantitative High-Throughput Screening (AID 1296008); settings: Five cell lines viability, CellTiter-Glo ATP luminescence, 48-72 h; max response: hits give low values; for max response: % is set by controls: 0 for no effect and ±100 for the full control effect
In short: (§1)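 Compounds were pin-transferred onto cells and incubated 48 or 72 hr at 37 degree Celsius, 95% humidity. CellTiter-Glo was added, plates sat 10 min at room temperature, then ATP-coupled luminescence was imaged as the viability read-out.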

HEK293 = test: as above; settings: Five cell lines viability, CellTiter-Glo ATP luminescence, 48-72 h; max response: hits give low values
In short: as §1

HaCat = test: as above; settings: Five cell lines viability, CellTiter-Glo ATP luminescence, 48-72 h; max response: hits give low values
In short: as §1

KB-3-1 = test: as above; settings: Five cell lines viability, CellTiter-Glo ATP luminescence, 48-72 h; max response: hits give low values
In short: as §1

NIH3T3 = test: as above; settings: Five cell lines viability, CellTiter-Glo ATP luminescence, 48-72 h; max response: hits give low values
In short: as §1

HEK293T = test: qHTS assay to identify novel small-molecules to repurpose for Merkel cell carcinoma treatment (AID 1296009); settings: MCC and control cell lines, CellTiter-Glo viability, 72 h; series mostly up to 44.8 µM
In short: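 Viability readout: ATP luminescence (CellTiter-Glo) after 72 hr drug exposure at 37 degree celsius. Dose-response format was 8 points for NPC and 11 points for MIPE; data normalized to in-plate controls.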
Note: nearly all actives have a fitted effect of over 60% in size.

CC1(C)C(=O)C(C)(C)c2cc(C(=O)Nc3ccc(C(=O)O)cc3)ccc21
inactive: max response (CRL-7250) 2.14% | outcome (HEK293) | max response (HaCat) -8.59% | outcome (KB-3-1) | outcome (NIH3T3) | Potency (HEK293T)

CCOC(=O)Nc1nc2ccccc2[nH]1
inactive: max response (CRL-7250) 3.6% | outcome (HEK293) | max response (HaCat) -2.18% | max response (KB-3-1) 2.03% | outcome (NIH3T3) | Potency (HEK293T)

COC1C2=C(COC2=O)C2(C)CCCC(C)(CO)C2C1OC(=O)c1ccccc1 (centres undefined)
inactive: outcome (CRL-7250) | outcome (HEK293) | max response (HaCat) -2.64% | outcome (KB-3-1) | outcome (NIH3T3) | Potency (HEK293T)

c1nc(NC2CCCCCC2)c2cc(CNC[C@H]3CCCO3)sc2n1
inactive: outcome (CRL-7250) | outcome (HEK293) | max response (HaCat) -3.62% | max response (KB-3-1) -9.77% | max response (NIH3T3) 3.78% | Potency (HEK293T)

CC1CCC2C(C(=O)O)=CC3CC(C)(C)CC132 (centres undefined)
inactive: max response (CRL-7250) 3.63% | outcome (HEK293) | max response (HaCat) -7.87% | max response (KB-3-1) 3% | outcome (NIH3T3) | Potency (HEK293T)

CC12CCC3c4ccc(O)cc4CCC3C1CCC2OC1OC(C(=O)O)C(O)C(O)C1O (centres undefined)
inactive: outcome (CRL-7250) | outcome (HEK293) | max response (HaCat) 2.12% | outcome (KB-3-1) | max response (NIH3T3) 1.3% | Potency (HEK293T)

CC(/C=C/[C@]1(O)[C@@]2(C)CO[C@@]1(C)C[C@@H](O)C2)=C\C(=O)O[C@@H]1O[C@H](CO)[C@@H](O)[C@H](O)[C@H]1O
inactive: outcome (CRL-7250) | outcome (HEK293) | max response (HaCat) -14.2% | outcome (KB-3-1) | outcome (NIH3T3) | Potency (HEK293T)

Cn1c(=O)cc(N2CCCC(N)C2)n(Cc2ccccc2C#N)c1=O (centres undefined)
inactive: max response (CRL-7250) -7.54% | outcome (HEK293) | max response (HaCat) 0.732% | max response (KB-3-1) 8.99% | outcome (NIH3T3) | Potency (HEK293T)

CC1CCC2C(C)(C)C(O)CCC2(C)C12Cc1c(O)cc3c(c1O2)CN(C(CCC(N)=O)C(=O)O)C3=O (centres undefined)
inactive: max response (CRL-7250) 0.113% | outcome (HEK293) | max response (HaCat) 2.99% | max response (KB-3-1) 5.86% | max response (NIH3T3) -0.736% | Potency (HEK293T)

CCN(c1cc(C#CCN2CCOCC2)cc(C(=O)NCc2c(C)cc(C)[nH]c2=O)c1C)C1CCC(N(C)CCOC)CC1 (centres undefined)
inactive: outcome (CRL-7250) | outcome (HEK293) | max response (HaCat) -3.84% | outcome (KB-3-1) | outcome (NIH3T3) | Potency (HEK293T)

CC(C)CC(=O)OC[C@H]1O[C@@](COC(=O)CC(C)C)(O[C@H]2O[C@H](CO)[C@@H](O)[C@H](O)[C@H]2OC(=O)CC(C)C)[C@@H](OC(=O)CC(C)C)[C@@H]1O
inactive: outcome (CRL-7250) | outcome (HEK293) | max response (HaCat) -5.25% | max response (KB-3-1) 6.03% | max response (NIH3T3) 0.671% | Potency (HEK293T)

C=C1[C@@H]2[C@H]3OC(=O)C(=C)[C@@H]3CC[C@@](C)(O)[C@@H]2C[C@@H]1O[C@@H]1O[C@H](CO)[C@@H](O)[C@H](O)[C@H]1O
inactive: max response (CRL-7250) -4.93% | outcome (HEK293) | max response (HaCat) -10.8% | max response (KB-3-1) 1.42% | max response (NIH3T3) -3.98% | Potency (HEK293T)

COC(=O)c1cc(CN2CCN(C(=N)N)CC2)cc(C(=O)N2CCN(C(=O)c3ccc(C(=N)N)cc3)CC2)c1
inactive: outcome (CRL-7250) | outcome (HEK293) | max response (HaCat) 1.52% | max response (KB-3-1) 2.44% | outcome (NIH3T3) | Potency (HEK293T)

CC1CCC(=O)CC(O)C(O)CC(=O)O1 (centres undefined)
inactive: max response (CRL-7250) -5.97% | outcome (HEK293) | max response (HaCat) 4.62% | max response (KB-3-1) 5.19% | outcome (NIH3T3) | Potency (HEK293T)

CN1C(=O)c2ccccc2NC(=O)[C@]12O[C@@H]2c1cccc(O)c1
inactive: max response (CRL-7250) -2% | outcome (HEK293) | max response (HaCat) -7.54% | max response (KB-3-1) 4.06% | max response (NIH3T3) -15.7% | Potency (HEK293T)

CC1(CO)CC[C@]2(C(=O)O[C@@H]3O[C@H](CO)[C@@H](O)[C@H](O)[C@H]3O)CC[C@]3(C)C(=CCC4[C@@]5(C)C[C@H](O)[C@H](O[C@@H]6OC[C@@H](O)[C@H](O)[C@H]6O)[C@@](C)(CO)C5CC[C@]43C)C2C1 (some centres undefined)
inactive: outcome (CRL-7250) | outcome (HEK293) | max response (HaCat) -24.8% | outcome (KB-3-1) | max response (NIH3T3) 2.22% | outcome (HEK293T) inactive [at 9.27 µM]

CC1CCC2C(C)(C)C(O)CCC2(C)C12Cc1c(O)cc3c(c1O2)CN=C3N (centres undefined)
inactive: max response (CRL-7250) -3.95% | outcome (HEK293) | max response (HaCat) 3.03% | max response (KB-3-1) 2.69% | outcome (NIH3T3) | Potency (HEK293T)

O=C(NCc1ccc(OC(F)(F)F)cc1)C1c2ccccc2C(=O)N1C1CCOCC1 (centres undefined)
inactive: outcome (CRL-7250) | outcome (HEK293) | max response (HaCat) -6.26% | outcome (KB-3-1) | outcome (NIH3T3) | Potency (HEK293T)

C/C(=C/CCC(CO)C1CCC2(C)C3CCC4C(C)(C)C(OC5OC(CO)C(O)C(O)C5O)CC(O)C45CC35CCC12C)COC1OC(CO)C(O)C(O)C1O (centres undefined)
inactive: outcome (CRL-7250) | outcome (HEK293) | max response (HaCat) -8.45% | max response (KB-3-1) -1.63% | max response (NIH3T3) 0.608% | Potency (HEK293T)

CC1OC(OC2C(CO)OC(OCC3OC(OC(=O)C45CCC(C)(C)CC4C4=CCC6C7(C)CCC(OC8OC(C(=O)O)C(O)C(OC9OC(CO)C(O)C(O)C9O)C8O)C(C)(C)C7CCC6(C)C4(C)CC5)C(O)C(O)C3O)C(O)C2O)C(O)C(O)C1O (centres undefined)
inactive: outcome (CRL-7250) | outcome (HEK293) | max response (HaCat) -1.82% | outcome (KB-3-1) | max response (NIH3T3) 3.49% | outcome (HEK293T) inactive [at 9.27 µM]

COc1cc(-c2cccc(O)c2)cc2c1OCO2
inactive: max response (CRL-7250) -4.5% | outcome (HEK293) | max response (HaCat) 0.342% | outcome (KB-3-1) | outcome (NIH3T3) | Potency (HEK293T)

CC(=O)N[C@@H](CC(C)C)C(=O)N[C@@H](CCC(=O)O)C(=O)N[C@@H](CCC(=O)O)C(=O)N[C@@H](CC(=O)O)C(=O)Nc1ccc2c(C(F)(F)F)cc(=O)oc2c1 (Ac-LEED-{AFC})
inactive: max response (CRL-7250) -4.37% | outcome (HEK293) | max response (HaCat) -31% | max response (KB-3-1) 0.179% | max response (NIH3T3) 1.1% | Potency (HEK293T)

C=Cc1cc(O)cc2nc(-c3ccc(O)c(F)c3)oc12
inactive: max response (CRL-7250) -4.59% | outcome (HEK293) | max response (HaCat) -8.75% | outcome (KB-3-1) | outcome (NIH3T3) | Potency (HEK293T)

C=CCc1ccc(O[C@@H]2O[C@H](CO[C@@H]3O[C@H](CO)[C@@H](O)[C@H](O)[C@H]3O)[C@@H](O)[C@H](O)[C@H]2O)c(O)c1
inactive: max response (CRL-7250) -24.9% | outcome (HEK293) | max response (HaCat) -10.9% | max response (KB-3-1) -2.46% | outcome (NIH3T3) | Potency (HEK293T)
